# Screening results deposited in PubChem by several laboratories.
# CHT allo act: human CHT allosteric activation | Q9GZV3 | B-score at 10 µM | actives 0.49% (n = 310,000) | CHT-expressing cells, membrane potential dye, choline EC20; hits give high values; LV-AA mutant CHT in HEK293 cells | AID 488977;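 active means initial fluorescence not abnormally high and integrated response B-score, plate-corrected, over 3 SD above library mean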
# ANO1 activ: activators or potentiators of mouse TMEM16A chloride channel; actives 0.3% (n = 340,000); HEK293 TMEM16A/YFP-H148Q/I152L, iodide quench fluorescence; hits give low values; B-score at 10 µM; Q8BHY3;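 active means fluorescence-ratio B-score plate-corrected deviation score at least 3 library SD below zero, with starting fluorescence score within 5 deviations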;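 further: channel opened by trigger with iodide after compound preincubation; score built on the fluorescence ratio of max minus min over baseline; more negative score means more quench and so TMEM16A activation or potentiation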
# CHT block: inhibits the human high affinity choline transporter. B-score at 10 µM. actives 0.86% (n = 310,000). CHT-expressing cells, membrane potential dye, choline response; hits give low values. AID 488975;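 active means B-score over 3 SD under the library average, and starting fluorescence ratio not unusually high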;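 further: choline stimulus applied at its EC90 after an EC20 pre-addition; B-score computed on integrated fluorescence ratio after choline addition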
# TMEM16A inh: inhibitors of mouse TMEM16A calcium-activated chloride channel; AID 588511; normalized B-score (activity score, 25-100; higher = stronger inhibition) at 10 µM; actives 1.2% (n = 310,000); HEK293 TMEM16A/YFP iodide influx fluorescence, ionomycin;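 active means ratio plate-corrected score three or more library SD toward inhibition, starting fluorescence score within five deviations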;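 further: score derived from kinetic fluorescence span divided by baseline fluorescence per well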
# PKA-R2B act: activators of human PKA-R2B complex. PKA-R2B holoenzyme dissociation, Cy5-IP20 fluorescence polarization; R2B truncated from residue 108, S112A mutant; 0% DMSO only, 100% 113 µM cGMP. P22694+P31323. activation, % at 11.4 µM. actives 0.079% (n = 340,000);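 active means activation above a cutoff set at the mean over all compounds plus 3 SD, cut at about 18% in these data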;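 further: higher means more holoenzyme dissociation and a rise in polarization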
# Target sequence (P31323 whole entry, looked up, other chains not shown, the tested form may be a part): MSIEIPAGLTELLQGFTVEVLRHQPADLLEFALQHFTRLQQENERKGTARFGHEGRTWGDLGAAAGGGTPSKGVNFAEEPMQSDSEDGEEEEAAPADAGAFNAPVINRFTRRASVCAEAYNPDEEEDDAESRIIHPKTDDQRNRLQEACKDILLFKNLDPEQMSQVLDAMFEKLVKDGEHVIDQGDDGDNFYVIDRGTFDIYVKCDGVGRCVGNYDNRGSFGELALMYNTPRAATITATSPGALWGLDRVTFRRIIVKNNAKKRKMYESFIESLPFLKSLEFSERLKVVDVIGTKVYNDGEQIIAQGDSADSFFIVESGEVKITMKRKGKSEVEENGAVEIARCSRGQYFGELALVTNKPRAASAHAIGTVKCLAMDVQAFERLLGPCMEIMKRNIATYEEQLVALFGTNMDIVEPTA
# PKA-R1A activ: activates the PKA-R1A holoenzyme complex; actives 0.083% (n = 340,000); PKA-R1A dissociation, Cy5-IP20 fluorescence polarization; scaled: DMSO 0%, 113 µM cGMP 100%; AID 504707; activation, % at 11.4 µM;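 active means percent activation above the mean of all tested compounds plus 3 SD, cut at about 19% in these data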;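 further: higher means more PKAc released from R1A so a rise in polarization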
# CHT inh conf: confirmation of human choline transporter CHT inhibitors; shares compounds with CHT block; CHT-expressing cells, choline membrane potential dye; LV-to-AA substituted CHT, HEK293 cells; CHT activity remaining % of control (hits give low values), % at 10 µM; actives 70% (n = 2,400);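 active means choline transporter activity left, mean of duplicates at 10 µM, below buffer-only control mean minus 3 SD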;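 further: depolarization triggered by choline at its EC90 following an EC20 pre-addition; 0% = hemicholinium-3 full block and 100% = buffer-only control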
# HEK293 CHT ctr: CHT inhibitor counter-screen hit in parental HEK293 cells; shares compounds with CHT block; membrane potential dye, choline response; active = decrease or increase beyond buffer ±3SD; membrane potential ratio readout (active if shifted either direction beyond buffer ±3SD; no single direction) at 10 µM; actives 4% (n = 2,400);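 further: parental cells lack the transporter so any hit is non-specific; ratio is peak minus trough fluorescence over baseline after EC90 choline challenge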
# Starred values were filed as active, the others as inactive; i = inactive; / = not tested or not shown. The list is not random: actives were taken first. Their share in the collection is about 2.5%.
SMILES,CHT allo act,ANO1 activ,CHT block,TMEM16A inh,PKA-R2B act,PKA-R1A activ,CHT inh conf,HEK293 CHT ctr
COc1ccc(CCN(C)C(=O)c2ccc(COc3ccccc3)o2)cc1OC,i,i,-6.93*,i,4.0,2.1,54.5%*,i
C/C(=N\NC(=O)c1ccc(NS(=O)(=O)c2cccs2)cc1)c1ccc2c(c1)OCO2,i,i,i,i,-1.4,-4.7,/,/
COc1ccc(S(=O)(=O)Cc2ccc(C(=O)N3CCN(c4cccc(C)c4)C(C)C3)o2)cc1 (centres undefined),i,i,-5.4*,i,3.0,-7.5,i,i
O=CN/C=C/c1cc(O)ccc1O,i,i,-7.42*,i,1.1,-7.2,48.4%*,i
CC(C)(C)c1ccc(OCCC(=O)Nc2ccc(N3CCOCC3)cc2N2CCOCC2)cc1,i,i,i,i,-6.0,0.2,/,/
Cc1ccc(C)c(S(=O)(=O)Nc2ccc(C(=O)NCC(c3ccco3)N3CCCCC3)cc2)c1 (centres undefined),i,i,i,i,-2.6,-0.1,/,/
COc1cccc(-n2c(=O)n(Cc3ccccc3)c(=O)c3[nH]cnc32)c1,i,i,i,i,-3.8,-1.6,/,/
CC1CCCC(NC(=O)CCNC(=O)c2ccc(Br)cc2)C1C (centres undefined),i,i,-5.09*,i,-10.2,-1.6,i,i
Cc1n[nH]c(C)c1CCCCOc1ccccc1[N+](=O)[O-],i,i,-5.5*,i,-2.9,-1.9,52.0%*,i
CCCCn1nc2cc(C(=O)NCCc3cccs3)ccc2c1OCC,i,i,-9.22*,i,-8.2,0.1,23.5%*,i
Cc1cc(C)c(C(=O)Nc2ccc(S(=O)(=O)Nc3ccccn3)cc2)c(C)c1,i,i,-13.8*,i,6.5,-3.6,5.0%*,i
CC(C)C(=O)NNC(=O)CSc1ncnc2c1cnn2-c1ccccc1Cl,i,i,i,i,1.6,5.0,/,/
O=C(CCc1ccccc1)Nc1ccc(S(=O)(=O)Nc2nccs2)cc1,i,i,i,i,3.8,1.3,/,/
CC(O)CO (centres undefined),/,i,/,/,5.6,-3.2,/,/
O=C(NCC(c1ccco1)N1CCCCC1)c1cccc(NS(=O)(=O)c2ccc(Br)cc2)c1 (centres undefined),i,i,-11.1*,i,-6.6,2.7,36.5%*,i
CNCc1c(OCc2ccc(F)cc2)ccc2ccccc12,i,i,-7.93*,i,-7.8,5.9,41.0%*,-13.3*
Cc1nc([N+](=O)[O-])c(Br)n1Cc1ccccc1,i,i,-9.97*,i,9.6,-1.6,60.7%*,i
Cc1ccc(S(=O)(=O)Nc2cc(S(=O)(=O)N3CCOCC3)ccc2NCC2CCCO2)cc1 (centres undefined),/,i,/,/,-1.2,-0.8,/,/
Cc1ccc([N+](=O)[O-])cc1NC(=S)NC(=O)C(C)(C)C,i,i,i,i,8.3,4.4,/,/
CCCC1=NCCn2cccc21,i,i,i,i,-4.3,10.4,/,/
CN(C)C(=O)CN1CCN(Cc2cn(C)nc2-c2ccc3c(c2)OCCO3)CC1,i,i,i,i,-0.2,-1.0,/,/
CC(SCc1ccccc1)C(=O)N/N=C/c1ccc(OCC(=O)NCc2ccco2)cc1 (centres undefined),i,i,-8.14*,i,7.5,2.1,47.2%*,i
CCOc1ccc(NC(=O)CC2S/C(=N/N=C3CCCCCC3)NC2=O)cc1 (centres undefined),i,i,i,i,0.9,-5.7,/,/
